BAZ2B inh = qHTS Assay for Inhibitors of BAZ2B | Bromodomain adjacent to zinc finger domain protein 2B (Homo sapiens), Q9UIF8 | AlphaScreen BAZ2B-H3K14Ac peptide displacement | Potency, µM (top dose mostly 114 µM), for inactives: top-dose activity change, negative = inhibition, most hits filed as inhibitors | actives 4.4% (n = 360,000); note: potency is the fitted concentration of half-maximal effect; % is set by controls: 0 for no effect and ±100 for the full control effect; nearly all actives have a fitted effect of over 60% in size
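Compounds, titrated to a top concentration of 110 uM, were incubated 30 min at room temperature with preformed BAZ2B/acetyl-K14 H3 peptide complex (50 nM each). Proximity signal was measured by AlphaScreen after 20 min with beads.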
L3MBTL1 block = qHTS Assay for the Inhibitors of L3MBTL1 | Potency, µM (top dose mostly 57.1 µM), for inactives: top-dose activity, negative = inhibition, actives largely listed as inhibitors | AID 485360, 2010 | Lethal(3)malignant brain tumor-like protein 1 (Homo sapiens), Q9Y468 | AlphaScreen L3MBTL1–H3K9me1 peptide binding | actives 0.66% (n = 230,000); note: potency is the fitted concentration of half-maximal effect; % is set by controls: 0 for no effect and ±100 for the full control effect; nearly all actives have a fitted effect of over 60% in size
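L3MBTL1 (50 nM) pre-complexed 30 min with biotinylated H3(1-15)K9me1 peptide (75 nM), then compounds added for 30 min at room temperature; AlphaScreen streptavidin donor/nickel chelate acceptor beads (10 ug/mL final) read after 30 min dark incubation.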
JMJD2A Tudor inh = qHTS Assay for Inhibitors of JMJD2A-Tudor Domain. Potency, µM (titrated, usually from 114 µM), without a hit: at the top dose activity change, negative = inhibition, usual class: inhibitors. Lysine-specific demethylase 4A (Homo sapiens), O75164. actives 4.4% (n = 390,000). AlphaScreen JMJD2A-Tudor / H3K4me3 peptide binding; note: potency is the fitted concentration of half-maximal effect; % is set by controls: 0 for no effect and ±100 for the full control effect; nearly all actives have a fitted effect of over 50% in size
PI5P4K alpha inh = qHTS for Inhibitors of phosphatidylinositol 5-phosphate 4-kinase (PI5P4K); max response, %; actives 1.2% (n = 330,000); PI5P4Kalpha enzyme, ADP-Glo luminescence, 60 min; hits give low values; Phosphatidylinositol 5-phosphate 4-kinase type-2 alpha (Homo sapiens), P48426; active = max response of -50% or lower; inconclusive = between -30% and -50%; inactive = -30% or higher; note: value at the top dose of about 77 µM; % is set by controls: 0 for no effect and ±100 for the full control effect
Target sequence (P48426 whole entry, looked up): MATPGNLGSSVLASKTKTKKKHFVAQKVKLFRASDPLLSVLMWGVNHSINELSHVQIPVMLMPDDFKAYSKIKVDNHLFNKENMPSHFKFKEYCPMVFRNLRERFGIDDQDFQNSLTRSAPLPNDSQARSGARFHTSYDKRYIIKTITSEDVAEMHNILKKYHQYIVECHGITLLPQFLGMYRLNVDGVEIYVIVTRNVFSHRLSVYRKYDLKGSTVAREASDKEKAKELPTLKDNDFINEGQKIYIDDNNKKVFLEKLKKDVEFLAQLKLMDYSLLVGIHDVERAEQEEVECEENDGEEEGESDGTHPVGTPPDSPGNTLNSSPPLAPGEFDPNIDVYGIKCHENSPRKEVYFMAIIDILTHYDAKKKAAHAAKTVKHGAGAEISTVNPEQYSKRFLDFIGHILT
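ADP-Glo luminescence end-point after a 60 min room-temperature kinase reaction. PI5P4Kalpha and substrate in HEPES pH 7.4 buffer with EGTA, 0.1% CHAPS and 5% DMSO; ATP at 5 microM final.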
HP1b chromo inh = HTS for Inhibitors of HP1-beta Chromodomain Interactions with Methylated Histone Tails; Chromobox protein homolog 1 (Homo sapiens), P83916; AlphaScreen HP1-beta / biotin-H3K9me3 peptide binding; Potency, µM (doses to about 114 µM), for inactives: at the top dose activity change, negative = inhibition, hits mostly inhibitors; actives 0.56% (n = 390,000); AID 540317, 2011; note: potency is the fitted concentration of half-maximal effect; nearly all actives have a fitted effect of over 70% in size
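AlphaScreen: HP1-beta (50 nM) preformed 30 min with biotin-H3(1-18)K9me3 peptide (50 nM) in PBS pH 7.4, 0.01% Tween-20. Compound added for 30 min at RT, then streptavidin donor/nickel chelate acceptor beads (10 ug/mL) for 30 min.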
G9a inh = qHTS Assay for Inhibitors of Histone Lysine Methyltransferase G9a; Potency, µM (doses to about 102 µM), for inactives: at the top dose activity, negative = inhibition, hits mostly inhibitors; actives 8.8% (n = 350,000); G9a H3K9 monomethylation, AlphaScreen, 2 h; note: potency is the fitted concentration of half-maximal effect; % is set by controls: 0 for no effect and ±100 for the full control effect; nearly all actives have a fitted effect of over 75% in size
Target sequence (Q96KQ7 913-1193 limits assumed): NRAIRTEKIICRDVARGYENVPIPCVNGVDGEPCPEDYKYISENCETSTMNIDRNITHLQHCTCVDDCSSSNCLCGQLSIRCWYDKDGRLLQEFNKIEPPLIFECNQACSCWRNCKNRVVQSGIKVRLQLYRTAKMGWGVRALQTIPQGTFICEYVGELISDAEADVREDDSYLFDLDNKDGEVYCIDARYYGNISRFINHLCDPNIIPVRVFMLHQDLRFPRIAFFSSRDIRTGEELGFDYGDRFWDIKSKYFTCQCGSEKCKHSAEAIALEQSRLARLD
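Quantitative HTS format: methyltransferase activity on a biotin-tagged H3K9 peptide is measured by AlphaScreen, using a rabbit anti-monomethyl-H3K9 antibody with streptavidin donor and anti-IgG acceptor beads. Final levels are 20 nM enzyme, 500 nM peptide, 20 uM SAM; 2 h RT.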
An asterisk follows results filed as active; ? = inconclusive; · = no result given; ! = not active in a repeat; [ ] = another dose, or the depositor's remark. Most compounds without a hit are left out; they make up all but 11% or so of the library. Unless noted, calls come from the whole dose curve; as a rule, active = well fitted inhibition curve with a large enough effect; inconclusive = small, poorly fitted or top-dose-only effect; inactive = no such curve, though single readings can be large or run the other way.

SMILES	BAZ2B inh	L3MBTL1 block	JMJD2A Tudor inh	PI5P4K alpha inh	HP1b chromo inh	G9a inh
CN(C)c1ccc(C(c2ccc(N(C)C)cc2)C(O)c2ccccc2)cc1 (stereo not given)	·	·	22µM*	-6	?	·
CC1=NN(c2ccc(F)cc2)C(=O)C1C(c1cccc(O)c1)c1c(C)[nH]n(-c2ccc(F)cc2)c1=O (stereo not given)	-32%[57.1 µM]	-22%	23%[11.4 µM]	-10	-38%	?
COc1ccc2ccccc2c1CN1CCSCC1	56µM*	-2%	45µM*	-4	?	·
c1coc(CN(Cc2ccco2)c2ncnc3c2oc2ccccc23)c1	?	-20%	40µM*	1	-5%	14µM*
CCOC(=O)C1CCCN(C(=O)c2ccc3c(c2)N(Cc2ccccc2F)C(=O)c2ccccc2S3=O)C1 (stereo not given)	-18%	·	-24%	·	5%	-4%[59 µM]
COc1ccc(N2CCN(CC(=O)NC(=O)NCc3ccco3)CC2)cc1	-7%	-28%	?	-3	5%	32µM*
COC(=O)c1c(NC(=O)Cc2ccc(OC)c(S(=O)(=O)N3CCOCC3)c2)sc(C)c1C	-26%	-1%	-30%	-7	-9%	50µM*
COc1cc(NS(=O)(=O)c2ccc([N+](=O)[O-])cc2)c2ncccc2c1	·	·	56µM*	·	·	·
COC(=O)[C@@]1(Cc2ccc(OC)cc2)[C@H]2c3cc(C(=O)N(C)C)[nH]c3C[C@H]2CN1C(=O)c1ccccc1	56µM*	-2%	-30%	3	13%	50µM*
O=C1c2ccccc2C(Nc2ccccc2)N1Cc1ccc2c(c1)OCO2 (stereo not given)	-31%	·	-29%	-2	-5%	?
CCOC(=O)C1=C(CS(=O)(=O)c2ccc(F)cc2)NC(=O)NC1c1ccc(OCC)c(OC)c1 (stereo not given)	-25%	·	-19%	·	35%	-19%[59 µM]
CC(C)c1ccc(NNC(=O)C2CCC2)cc1	-14%	-4%	?	-1	37%	7.1µM*
Cc1[nH]nc2c1C(c1ccc(-c3ccc(Cl)cc3)o1)C(C#N)=C(N)O2 (stereo not given)	40µM*	-5%	?	-29	-26%	79µM*
COC(=O)N1CCC[C@@]2(CCN(C(=O)Nc3ccc(OC)cc3)C2)C1	·	·	·	·	·	5%[12.7 µM]
Cc1c(NC(=O)C(C)OC(=O)c2c3c(nc4ccccc24)CCC3)c(=O)n(-c2ccccc2)n1C (stereo not given)	50µM*	?	?	?	9%	50µM*
CC(=O)Oc1cc(O)c2c(=O)c(OC(C)=O)c(-c3ccc(OC(C)=O)c(OC(C)=O)c3)oc2c1	·	·	?	-98*	1%	·
Cn1c(SCC(N)=O)nc2c([nH]c3ccccc32)c1=O	1%	·	-14%	·	17%[57 µM]	-1%[59 µM]
COCCNC(=O)C(c1ccc(O)cc1)N(Cc1ccco1)C(=O)CCC(=O)Nc1ccccn1 (stereo not given)	-3%	·	-5%	-9	30%	-1%
CC(C)Oc1ccc(CNC(=O)Cc2ccc(NC(=O)N3CCSc4ncccc43)cc2)cc1	-12%	·	-5%	·	39%	0%[59 µM]
Cc1cc(C(=O)CNCc2ccco2)c(C)n1-c1ccc(F)cc1	56µM*	-8%	3.2µM*	·	?	22µM*
COc1cccc(C(=O)NC(=S)Nc2ccccc2N2CCCC2)c1	28µM*	-14%	?	11	22µM*	3%[12.7 µM]
COc1ccc2[nH]c(C)c(CCNC(=S)Nc3cc(C)cc(C)c3)c2c1	28µM*	-20%	50µM*	4	?	15%
COc1ccc(/C=C/c2cccc[n+]2C)c(O)c1	-4%	-1%	-1%	-2	6%	·
O=C(Nc1ccc2nc(-c3cccs3)[nH]c2c1)c1ccco1	1%	-1%	0%	-12	42%	?
CC(C)CC1=NN2C(=N)/C(=C\c3coc4ccccc4c3=O)C(=O)N=C2S1	-9%	·	-4%	-53*	61%	?
SMILES	BAZ2B inh	L3MBTL1 block	JMJD2A Tudor inh	PI5P4K alpha inh	HP1b chromo inh	G9a inh
CCCC1Cc2c(sc3ncnc(N)c23)CO1 (stereo not given)	5%	·	-6%	-20	60%	45µM*
O=C(Nc1cccc2cccnc12)c1ccc(Br)o1	-10%	-2%	4%	·	24%	?
Nc1nc(Nc2cccc(C(F)(F)F)c2)sc1C(=O)c1ccccc1	-3%	·	-14%	·	40%	8%[59 µM]
OC(c1ccccc1)(c1ccccc1)C1CCN(C(=S)Nc2ccc(F)cc2)CC1	·	-8%	-36%	-4	16%	·
Cc1cc2nc3c(=O)n(C4CCCCC4)c(=O)[nH]c3nc2cc1N	-23%	-27%	2%	?	3%	1.3µM*
Oc1ccc(/C=N/n2cc(-c3ccccc3)[nH]c2=S)cc1	·	-29%	4µM*	-23	-14%	2.5µM*
O=C(O)C1CCCCC1C(=O)Nc1ccc2c(c1)OCO2 (stereo not given)	1%	·	-10%	3	21%	20%
Cc1nn(-c2ccc(N3CCOCC3)nn2)c(C)c1CCC(=O)Nc1ccc(F)cc1F	25%	·	-29%	·	97%	-2%[59 µM]
CC(C(=O)Nc1ccc(O)cc1C(=O)O)N1C(=O)/C(=C\c2cccs2)SC1=S (stereo not given)	50µM*	·	45µM*	?	?	7.9µM*
C=CC(=O)Nc1cccc(Oc2ccnc3[nH]ccc23)c1	·	·	79µM*	-72*	?	·
COc1ccccc1CNC(=O)CN1C(=O)CCc2cc(S(=O)(=O)N3CCOCC3)ccc21	-4%	·	-9%	·	42%	47%[59 µM]
N#Cc1nc(COc2ccc(Br)cc2)oc1N1CCCC1	25µM*	?	?	-2	?	?
Cc1ccc(C(=O)NN2C(=O)/C(=C/c3cccn3C)SC2=S)cc1	22µM*	?	?	-6	?	?
O=C(CC1C(=O)Nc2ccccc2N1CC(=O)N1CCCC1)Nc1ccc(Br)cc1 (stereo not given)	2%	1%	-18%	-2	28%	0.28µM*
Oc1ccc(Cl)cc1C1=Nc2ccccc2N=C(c2cccc(Br)c2)C1	-2%	·	56%	·	94%	53%[59 µM]
CCc1ccc(C(=O)c2cn(CC(=O)Nc3cccc(OC)c3)c3ccc(OC)cc3c2=O)cc1	50µM*	-3%	11µM*	·	3%	10µM*
COc1ccc(C2=CC(=O)C=CC2=O)cc1	10µM*	·	·	·	·	1.3µM*

Compound activity as filed in PubChem BioAssay.
